The nature of experiment [1]: CCTE_Mundy_HCI_Cortical_NOG_BPCount: CCTE's Neurite Outgrowth Assay in rat cortical cells for Branch Point Count, Mundy Lab (AID 2284237).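 On AC50: branch points counted about two days after chemical exposure.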 The essentials: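 Measured 50.33 h after dosing, this morphology endpoint uses rat primary cortical cultures labelled for betaIII-tubulin. Branch points are quantified by high-content imaging, with DMSO as negative control and baseline.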

Experiment [2] is described as follows: UKN2_HCS_IMR90_cell_viability: Viability Assessment in the University of Konstanz (UKN) Leist Lab Neural Crest Cell Migration Assay in human induced IMR90 Pluripotent Stem Cells (UKN2) (AID 2284233).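 Further: viability of neural crest cells differentiated from IMR90 iPSC measured by calcein-AM fluorescence imaging; cells exposed to compound for 24 h after a 24 h migration phase.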 The gist of the method:
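iPSC-derived (IMR90) neural crest cells seeded around silicone stoppers on PLO/laminin/fibronectin; after 24 h migration in N2-S with EGF/FGF, chemical added for 24 h. Calcein-AM/Hoechst stained 30 min, high-content imaged; bidirectional fit versus DMSO.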

A short description of experiment [3]: UKN4_HCS_LUHMES_cell_viability: Viability Assessment in the University of Konstanz (UKN) Leist Lab Neurite Outgrowth Assay in human LUHMES cells (UKN4) (AID 2284232). How it is done: UKN4_HCS_LUHMES is a cell-based, multiplexed-readout assay screening for neurite outgrowth and cell viability that uses LUHMES, a human central nervous system cell line, with measurements taken at […] after chemical dosing in a microplate: 96-well plate. UKN4, also referred to as NeuriTox, is an assay that uses LUHMES neuronal precursors as a model of dopaminergic neuronal differentiation. Following a 2-day differentiation period, cells are exposed to chemicals for 24 hr and neurite area is evaluated as a marker of neurite outgrowth using high-content imaging of cells stained with calcein AM. Cell viability is assessed using stain Hoechst H-33342.UKN4_HCS_LUHMES_cell_viability is an assay component measured from the UKN4_HCS_LHUMES assay. It is designed to make measurements of enzyme activity, a form of viability reporter, as detected with Fluorescence intensity signals by HCS Fluorescent Imaging.The assay endpoint UKN4_HCS_LUHMES_cell_viability was analyzed with bidirectional fitting relative to DMSO as the negative control and baseline of activity. Using a type of viability reporter, gain or loss-of-signal activity can be used to understand viability effects. To generalize the intended target to other relatable targets, this assay endpoint is annotated to the cell cycle intended target family, where the subfamily is viability. […]

A short description of experiment [4]: BSK_BT_Bcell_Proliferation: Viability Assessment in the BioMAP Diversity Plus: BT Assay for B cell Proliferation (AID 2284227). The following applies: primary human B cells with PBMC. The protocol:
BSK_BT is a cell-based, multiplexed-readout assay that uses B cell and peripheral blood mononuclear cells, a human vascular primary cell co-culture, with measurements taken at 24 hours after chemical dosing in a microplate: 96-well plate.BSK_BT_Bcell_Proliferation is an assay component measured in the BSK_BT assay. It measures protein content, a form of viability reporter, as detected with absorbance signals by Sulforhodamine staining technology.Data from the assay component BSK_BT_Bcell_Proliferation was analyzed at the endpoint, BSK_BT_Bcell_Proliferation, in the positive analysis fitting direction relative to DMSO as the negative control and baseline of activity. […]
(§1) The levels of cell surface (or secreted, indicated by the prefix "s") biomarker endpoints were measured by ELISA. Overt cytotoxicity to cells in confluent adherent cultures (all systems other than the BT system) was assessed by measuring total protein levels using sulforhodamine B (SRB) staining in parallel cultures at the time of biomarker measurements, indicated as SRB endpoints. For proliferation assays for adherent cell types, individual cell types are cultured at sub-confluence and relative cell numbers quantified by SRB staining at time points optimized for each system (48 h: 3C and CASM3C systems; 72 h: BT and HDF3CGF systems; 96 h: SAg system). […] Plates were read after 6 h.

Read-out in experiment [5]: Interleukin 6 (IL6), IL6 (gene 3569)
The experiment can be described thus: BSK_BT_xIL6: BioMAP Diversity Plus: BT Assay for Interleukin 6 (IL6) Biomarker Activity (AID 2284228). Particulars: primary human B cells with PBMC. The protocol:
BSK_BT is a cell-based, multiplexed-readout assay that uses B cell and peripheral blood mononuclear cells, a human vascular primary cell co-culture, with measurements taken at 24 hours after chemical dosing in a microplate: 96-well plate.BSK_BT_xIL6 is an assay component measured in the BSK_BT assay. It measures secreted IL-6 related to regulation of gene expression using LumineX xMAP technology.Data from the assay component BSK_BT_xIL6 was analyzed at the endpoint, BSK_BT_xIL6, in the positive analysis fitting direction relative to DMSO as the negative control and baseline of activity. Using a type of cytokine quantitation reporter, gain or loss-of-signal activity can be used to understand protein changes. […]
as §1

Read-out in experiment [6]: Interleukin 17A (IL17A), IL17A (gene 3605)
As to the kind of experiment: BSK_BT_xIL17A: BioMAP Diversity Plus: BT Assay for Interleukin 17A (IL17A) Biomarker Activity (AID 2284229). Particulars: primary human B cells with PBMC. The essentials: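 Luminex xMAP readout of secreted IL-17A; human B cell + PBMC co-culture; 24 h post-dose; positive-direction fit vs DMSO negative control.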

Read-out in experiment [7]: Tumor necrosis factor (Homo sapiens) (UniProt P01375)
As to the kind of experiment: BSK_BT_xTNFa: BioMAP Diversity Plus: BT Assay for Tumor necrosis factor alpha (TNF-alpha) Biomarker Activity (AID 2284230). The following applies: primary human B cells with PBMC. The gist of the method:
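Read-out: Luminex xMAP quantitation of secreted TNF-alpha from a B cell/PBMC co-culture 24 h after compound addition. Signal analysed relative to DMSO vehicle, positive fitting direction.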

Read-out in experiment [8]: Vascular cell adhesion molecule 1 (VCAM1), VCAM1 (gene 7412)
As to the kind of experiment: BSK_MyoF_VCAM1: BioMAP Diversity Plus: MyoF Assay for Vascular cell adhesion molecule 1 (VCAM1) Biomarker Activity (AID 2284231). Particulars: primary human lung fibroblasts. The essentials: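 MyoF system, lung fibroblasts; 24 h post-dose; VCAM-1 by ELISA; gain-of-signal fit vs DMSO baseline.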

A short description of experiment [9]: TAMU_HCS_1.5hr_SingleDonor1434_Cytotoxicity: Cytotoxicity Assessment using High-content Screening (HCS) Fluorescent Imaging for the Texas A&M University (TAMU) 1.5-hr Human Induced Pluripotent Stem Cell (iPSC)-derived Cardiotoxicity Assay (AID 2284234; active means hit-call score of the fitted dose curve at least 0.9, where 1 is the maximum). The essentials: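 Human iPSC-derived cardiomyocytes dosed at 0.2, 1, 10, 100 uM final (0.5% DMSO) for 90 min at 37 C. Hoechst 33342-stained nuclei counted by 10x high-content imaging; POD is EC10, a 10% drop in total cell count versus DMSO.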

The nature of experiment [10]: TAMU_PeakParms_SingleDonor1434_QT: Texas A&M University (TAMU) 1.5-hr Human Induced Pluripotent Stem Cell (iPSC)-derived Cardiomyocytes Calcium (Ca+2) Flux Assay for Cardiotoxicity: QT (decay-rise ratio) (AID 2284235; active means hit-call score of the fitted dose curve at least 0.9, where 1 is the maximum). The gist of the method: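 iPSC-derived cardiomyocytes (single donor 1434) dosed at 0.2, 1, 10, 100 uM final in 0.5% DMSO, 90 min at 37C. Ca2+ flux fluorescence decay/rise ratio; EC05 (5% increase versus DMSO) as POD, excluding beat-arrest and severe-notch data.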

Inconclusive results are not listed. Activity calls are given as the source filed them. How the source made its calls, unless noted: active means hit-call score of the fitted dose curve at least 0.9, where 1 is the maximum; inactive means score below 0.9.

Sequence of Tumor necrosis factor (Homo sapiens) (P01375 whole entry, looked up): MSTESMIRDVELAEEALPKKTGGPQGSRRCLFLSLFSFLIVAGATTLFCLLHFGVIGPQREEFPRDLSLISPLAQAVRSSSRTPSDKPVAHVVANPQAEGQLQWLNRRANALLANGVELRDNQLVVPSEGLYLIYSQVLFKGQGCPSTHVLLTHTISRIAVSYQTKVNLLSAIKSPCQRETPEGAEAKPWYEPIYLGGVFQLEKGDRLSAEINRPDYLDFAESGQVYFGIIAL

Consider `CN/C(=N\[N+](=O)[O-])NCc1cnc(Cl)s1`, for which the compound was called inactive in experiment [1].
Consider `CO/N=C(/C1=NOCCO1)c1ccccc1Oc1ncnc(Oc2ccccc2Cl)c1F`, for which, in experiment [2], the compound was called inactive. Besides, the AC50 in experiment [1] was 2.55 µM (active).
As for `O=C(Nc1ccccc1-c1ccc(Cl)cc1)c1cccnc1Cl`, the call in [2] and in [1] was inactive.
As for `COP(=S)(OC)SCn1nnc2ccccc2c1=O`, the compound was called inactive in [3] and in experiment [1]. Besides, the half-maximal activity concentration (AC50) in [2] is 32.2 µM (active).
Turning to `CCSC(=O)N1CCCCCC1`, the compound was called inactive in experiment [2] and in experiment [1].
For the compound `COP(=O)(OC)O/C(C)=C/C(=O)N(C)C`, the call in experiment [1] was inactive.
With `CCOP(=O)(OCC)Oc1nc(Cl)c(Cl)cc1Cl`, the results for the concentration at half-maximal activity (AC50) in experiment [3] and in [2] were 65.1 µM (active) and 3.19 µM (active), respectively. Besides, in experiment [1], the compound was classed as inactive.
On to `CC1(C)C(C=C(Cl)Cl)C1C(=O)OC(C#N)c1cccc(Oc2ccccc2)c1` (centres undefined), for which the result in [1] was inactive.
In the case of `COCC(C)N(C(=O)CCl)c1c(C)csc1C` (centres undefined), the result in [4], in [5] and in [7] was inactive. In addition, the AC50 in [6] and in experiment [8] was 20 µM (active) in each case.
Turning to `N#CN=C1SCCN1Cc1ccc(Cl)nc1`, the result in experiment [1] was inactive.
Turning to `CS(=O)(=O)c1cc(C(F)(F)F)ccc1C(=O)c1cnoc1C1CC1`, the outcome in experiment [2] and in experiment [1] was inactive.
On to `CCN(CC)c1nc(C)cc(OP(=S)(OC)OC)n1`, for which the AC50 in experiment [1] was 90.6 µM (active).
As for `CS(=O)(=O)c1ccc(C(=O)C2C(=O)CCCC2=O)c([N+](=O)[O-])c1`, the compound was classed as inactive in experiment [2] and in experiment [1].
On to `CNC(=O)Oc1cccc2ccccc12`, for which the call in experiment [9] and in [1] was inactive.
With `CCNC(=O)NC(=O)C(C#N)=NOC`, in experiment [1], the compound was called inactive.
With `COC(=O)N(C(=O)N1CO[C@@]2(C(=O)OC)Cc3cc(Cl)ccc3C2=N1)c1ccc(OC(F)(F)F)cc1`, the AC50 in experiment [2] was 33.1 µM (active). For the same compound, in experiment [1], the compound was classed as inactive.
Regarding `CC(C)(C)C(=O)C(Oc1ccc(Cl)cc1)n1cncn1` (centres undefined), the compound was called inactive in experiment [2]. In addition, the AC50 in experiment [1] is 33.2 µM (active).
In the case of `Cc1c(COC(=O)[C@@H]2[C@H](/C=C(\Cl)C(F)(F)F)C2(C)C)cccc1-c1ccccc1`, the compound was called inactive in [2]. In experiment [1], the AC50 was 25.9 µM (active).
As for `C=C(C)CN(CC)c1c([N+](=O)[O-])cc(C(F)(F)F)cc1[N+](=O)[O-]`, the AC50 was 121 µM (active) in experiment [2] and 50 µM (active) in experiment [1].
Consider `O=C1C2CC=CCC2C(=O)N1SC(Cl)(Cl)Cl` (centres undefined), for which, in experiment [9], the concentration at half-maximal activity (AC50) is 84.7 µM (active). For the same compound, in experiment [10], the result was inactive.

The term AC50 denotes the concentration at which the activity in the assay is half-maximal.

These data come from PubChem BioAssay (EPA / NIEHS).
